From PubChem
SARS PLpro yeast – qHTS of Yeast-based Assay for SARS-CoV PLP | S. cerevisiae expressing SARS-CoV PLpro, growth rescue | Potency, µM (series often up to 32.9 µM), inactives show at the top dose activity, positive = growth rescue, most hits filed as activators | actives 0.19% (n = 330,000); calls by dose curve; also: 0% is about no effect; nearly all actives have a fitted effect of over 55% in size
Sm TGR block – qHTS Assay for the Inhibitors of Schistosoma Mansoni Peroxiredoxins. Schistosoma mansoni thioredoxin glutathione reductase (TGR), Q962Y6. purified TGR, DTNB reduction, TNB absorbance 405 nm. Potency, µM (series often up to 114 µM), inactives show at the highest dose activity change, negative = inhibition, hits mostly inhibitors. actives 3% (n = 360,000). AID 485364, 2010; active = well fitted inhibition curve with a large enough effect; inconclusive = small, poorly fitted or top-dose-only effect; inactive = no such curve, though single readings can be large or run the other way; also: % is scaled to controls: 0 for no effect and ±100 for the full control effect; nearly all actives have a fitted effect of over 60% in size
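TGR 20 nM + NADPH 100 uM (dispensed conc.), cpd preinc 15 min RT; start with NADPH (500 uM addition) then DTNB (15 mM addition). Kinetic TNB absorbance, 405 nm filter. Four-parameter Hill fit across titration.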
* marks the source's active call; other numbers are inactive results; ? = inconclusive; · = not tested or not shown; [ ] = dose if it differs, or a comment. Rows were chosen to be rich in hits. Some 3% of all compounds tested hit in one or more screens of this group. Potency is read from the fitted curve at half-maximal effect.

SMILES	SARS PLpro yeast	Sm TGR block
O=C(CCN1CCOCC1)c1ccc(Br)cc1	-6%	0%
C/C(CC(=O)N1CCN(C=O)CC1)=N\NC(=O)c1ccc([N+](=O)[O-])cc1	1%	?
NC1=NC(=O)/C(=C/c2cccs2)S1	5%	6%
Cc1ccc(-c2onc(C)c2C)cc1S(=O)(=O)N1CCC(C)CC1	·	-2%
CC(Sc1nc(-c2ccccc2)c(C#N)c(=O)[nH]1)C(=O)Nc1ccc(F)cc1 (centres undefined)	·	-3%
O=C(C[n+]1ccccc1)Nc1ccccc1Br	0%	0.1µM*
COc1ccccc1C(=O)N1CCCCC1CCN1CCOCC1 (centres undefined)	·	-2%
O=C(CNC(=O)c1ccco1)NCC(=O)OCc1cccc(Cl)c1	-2%	-45%
O=C(CCNc1ccc(Br)cc1)c1cccc([N+](=O)[O-])c1	-3%	0.4µM*
Cc1nnc(NC(=O)C2C3C=CC(O3)C2C(=O)O)s1 (centres undefined)	9%	?
COc1cc(NC(=O)CSc2nccn2C)cc(OC)c1OC	·	-5%
CCN(CC)CCCNC(=O)c1nn(C)c2c1CS(=O)(=O)c1ccccc1-2	·	0%
Cc1ccc2occ(/C=N/NC(=O)[C@@H](N)Cc3ccccc3)c(=O)c2c1	3%	-12%
Cc1cccc(NC2=C(Cl)C(=O)OC2OC(C)C)c1 (centres undefined)	-4%	-1%
COc1cccc(CC2(CO)CCCN(Cc3ccc(C)s3)C2)c1 (centres undefined)	-1%	11%
Nc1c(Cl)cc(C2=NCCn3c2c2ccc([N+](=O)[O-])cc2[n+]3[O-])cc1Cl	1%	40µM*
COc1ccc(NC(=O)CSc2ccc(-c3ccco3)nn2)cc1OC	6%	45µM*
CCCn1c(CCCNC(=O)c2ccccc2OC)nc2ccccc21	·	-9%
Cn1c(C(=O)N2CCN(C(=O)c3ccco3)CC2)cc2c(=O)n3ccccc3nc21	6%	45µM*
Cc1cccc(NC(=O)C2C(C(=O)O)C3C=CC2C32CC2)c1C (centres undefined)	8%	9%[11.4 µM]
CCOC(=O)c1ccc(S(=O)(=O)N2CCN(C3CCCC3)CC2)cc1	-1%	13µM*
O=C(CNC(=O)c1cccs1)c1ccc(Cl)cc1	0%	1%
COc1ccc2cc(C3CC(c4ccco4)=NN3C(=O)CCC(=O)O)c(Cl)nc2c1 (centres undefined)	16%	-33%
CC(C)OCCCNC(=O)CCCn1c(SCC(=O)c2ccc(F)cc2)nc2c(sc3ccccc32)c1=O	·	-7%
COc1ccc(-c2cc(OC(=O)c3ccc(Cl)cc3)c3c(C)oc(C)c3c(=O)c2)cc1	·	40µM*
SMILES	SARS PLpro yeast	Sm TGR block
CCOc1ccc(-n2c(SCC(=O)NCC3CCCO3)nc3c([nH]c4ccccc43)c2=O)cc1 (centres undefined)	·	9%
O=C(Nc1ncc(S(=O)(=O)c2ccc([N+](=O)[O-])cc2)s1)c1cccnc1	-4%	28µM*
Cn1c(SCC(=O)NCc2ccco2)nnc1C1CCCC1	-4%	-19%
Cc1cc(C)cc(N2C(=O)NC(=O)/C(=C\C=C\c3ccco3)C2=O)c1	2%	?
COc1ccc2c(c1)sc1ncc(C(=O)NCc3ccc(Cl)cc3)c(=O)n12	·	2%
O=[N+]([O-])c1ccc(N2CCOCC2)cc1O	1%	-1%
CC(C)NCC(O)c1ccc(O)c(O)c1 (centres undefined)	1%	-36%
COC(=O)CCCC1=CC2=C(c3ccccc3)C(=O)C(C)(OC(=O)C3CCCC3)C(=O)C2=CN1Cc1ccco1 (centres undefined)	1%	22µM*
CCOC(=O)/C=C/C(=O)OCC(=O)Nc1ccc(Cl)cn1	-22%	0%
CCOc1ccc(CC(=O)C2=C(N3CCOCC3)CC(C)(C)CC2=O)cc1OCC	-1%	7.9µM*
CCNc1nc(NCC)nc(N(C)/N=C/c2ccco2)n1	-1%	35µM*
COc1ccccc1OCCCCn1c(-c2ccc(Cl)cc2)nc2ccccc2c1=O	·	17%
Cc1ccc(N(CC(=O)Nc2ccc(F)cc2F)S(=O)(=O)c2cccs2)cc1	·	-2%
O=C(NCCc1cn2ccccc2n1)c1cc(COc2c(F)cccc2F)on1	-5%	40µM*
CCSc1ccc([C@@H]2[C@@H]3C(=O)N(CC)C(=O)[C@@H]3[C@]3(C(=O)OC)CCCCN23)cc1	0%	-22%
CCOc1ccccc1CNC(=O)CN1C(=O)C2CCCCN2c2ccc(C(=O)N(C)C)cc21 (centres undefined)	·	1%
O=C(NCc1ccccc1Cl)c1ccc2c(c1)nnn2C1CCCC1	·	10%
CN(CCOc1ccc(Cl)cc1)C(=O)c1cc(-c2ccco2)nc2ccccc12	4%	11µM*
CCOC(=O)c1cc(-c2ccccc2)n(CCC(=O)Nc2nc3c(C)cccc3s2)c1C	·	2%
O=c1[nH]c(=S)n(C2CC2)c(O)c1/C=N/Nc1ccccc1	-23%	20µM*
CCOc1cc(/C=C(/C#N)C(=O)Nc2ccc(O)cc2)cc(Br)c1O	-29%	?
CS(=O)(=O)N(CC(=O)NCc1ccccc1)Cc1ccc(Cl)cc1	6%	2%
CCOc1ccc2nc(N(Cc3cccnc3)C(=O)c3ccc4c(c3)OCCO4)sc2c1	·	0%
CC(C)(C)c1ccc(CN(Cc2ccco2)c2cnc(S(C)(=O)=O)nc2C(=O)Nc2ccc(F)cc2)cc1	·	-5%
COc1ccccc1OCC#CCN1CCCCCC1	-1%	-23%
SMILES	SARS PLpro yeast	Sm TGR block
COc1ccc(-c2nn(C)c3sc(C(=O)N4CCN(c5cc(Cl)ccc5C)CC4)cc23)cc1OC	·	-1%
O=c1cc(CN2CCN(S(=O)(=O)c3ccccc3[N+](=O)[O-])CC2)nc2sccn12	-3%	-3%
O=C(c1ccc(Cl)cc1)c1ccccc1C(=O)N1CCOCC1	-1%	3%
O=C(O[C@@H]1Cc2c(O)cc(O)cc2O[C@@H]1c1cc(O)c(O)c(O)c1)c1cc(O)c(O)c(O)c1	?	11µM*
CN(C)c1ccc(CNC(=O)C2CCN(Cc3cc4ccccc4n3Cc3ccccc3)CC2)cc1	·	1%
O=C(/C=C\c1ccco1)Nc1cc([N+](=O)[O-])ccc1F	-23%	?
COc1cccc(CN2C(=O)c3ccccc3S2(=O)=O)c1	-5%	3%
COc1ccc(C(=O)CCC(=O)Nc2ccc(OC)c(Cl)c2)cc1	·	3%
COc1ccc(-c2noc(CNS(=O)(=O)c3ccc(Br)cc3)n2)cc1OC	·	-3%
COCCn1nnnc1C(c1cccs1)N1CCN(c2nc3ccccc3s2)CC1 (centres undefined)	-14%	11%
Cc1nc(S/C(=C\c2ccc(-c3ccc(C(=O)O)c(Cl)c3)o2)C(=O)O)n[nH]1	1%	35µM*
COc1ccccc1N1CCN(C(=O)/C=C/c2ccco2)CC1	-5%	50µM*
COc1ccccc1/C=c1\sc2nc(-c3ccccc3OC)nn2c1=O	-2%	7%
CCn1c(SCC(=O)NCc2ccco2)nnc1C1CCCC1	-2%	40µM*
CCn1nnc2cc(C(=O)Nc3cc(C)ccc3C)ccc21	·	7%
COc1ccc(-c2nn(C)c3sc(C(=O)N4CCN(c5cccc(C)c5C)CC4)cc23)cc1OC	·	25µM*
O=C(Nc1nc(-c2ccco2)c(-c2ccco2)s1)c1cnccn1	3%	14µM*
